Source: PubChem
ALR inh: inhibitors of human ALR sulfhydryl oxidase, primary screen, biochemical, H2O2 detection, HRP-luminol luminescence, single point. FAD-linked sulfhydryl oxidase ALR (Homo sapiens), P55789. purified ALR, DTT oxidation. inhibition, % (test concentration not listed). 290,000 tested, 3.8% active;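 active = mean replicate inhibition above about 79%, with every replicate also reaching it, limit read from the data; inconclusive = only one of the two criteria met; inactive = mean below limit and not every replicate reaching it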
Target sequence (P55789 whole entry, looked up): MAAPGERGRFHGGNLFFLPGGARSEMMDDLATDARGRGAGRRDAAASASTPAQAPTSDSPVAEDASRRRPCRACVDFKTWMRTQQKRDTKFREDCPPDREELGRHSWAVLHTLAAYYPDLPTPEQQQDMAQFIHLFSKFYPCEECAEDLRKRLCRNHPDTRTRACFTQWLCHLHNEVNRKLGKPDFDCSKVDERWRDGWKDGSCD
PfM18AAP inh: PfM18AAP inhibitors, malaria aminopeptidase, primary screen, biochemical, QFRET, recombinant enzyme; M18 aspartyl aminopeptidase (Plasmodium falciparum 3D7); H-Glu-NHMec fluorogenic cleavage; inhibition, % at 7.35 µM; 290,000 tested, 1.2% active; AID 1822, 2009;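 active = inhibition above the campaign mean inhibition over all tested compounds plus 3 SD, cut at about 28% in these data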;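 note: 0% = plate median of test compound wells and 100% = 2 mM ZnCl2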
H9c2 protect: cardioprotection against H2O2-induced cell death, primary screen, uHTS, H9c2 cells, ATPLite luminescence; H9c2 cardiomyocytes, H2O2 injury protection, 2 h; protection from H2O2 cell death, % at 20 µM; 360,000 tested, 0.63% active; AID 588492, 2011;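 active = compounds giving at least 50% protection of heart cells from peroxide-induced death in the single-dose screen, raw or plate-pattern-corrected value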;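 note: 0% = DMSO wells with peroxide and 100% = DMSO wells without peroxide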
PHOSPHO1 inh: PubChem AID 1565 | Phosphoethanolamine/phosphocholine phosphatase (Homo sapiens), Q8TCT1 | recombinant PHOSPHO1, absorbance phosphatase assay | inhibition, % at 13.3 µM | 290,000 tested, 1.1% active; in the data active = inhibition above about 60%
Target sequence (Q8TCT1 whole entry, looked up): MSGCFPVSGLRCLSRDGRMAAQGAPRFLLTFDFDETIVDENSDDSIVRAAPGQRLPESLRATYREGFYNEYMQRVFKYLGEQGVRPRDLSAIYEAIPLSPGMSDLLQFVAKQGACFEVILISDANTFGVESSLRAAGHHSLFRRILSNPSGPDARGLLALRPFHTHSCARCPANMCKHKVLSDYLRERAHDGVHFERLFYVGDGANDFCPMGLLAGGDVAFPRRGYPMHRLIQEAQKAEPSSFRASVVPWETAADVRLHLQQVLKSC
PfG6PD inh: PfG6PD enzyme inhibitors, primary screen, biochemical, fluorescence intensity, uHTS. PfGluPho enzyme, NADPH resazurin-diaphorase fluorescence. glucose-6-phosphate dehydrogenase-6-phosphogluconolactonase (Plasmodium falciparum 3D7). 350,000 tested, 0.78% active. AID 504690, 2011. inhibition, % at 20 µM;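 active = inhibition reaching at least a set limit at 20 µM in the primary screen, cut at about 59% in these data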;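 note: 0% = DMSO wells with substrate and 100% = DMSO wells lacking glucose-6-phosphate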
* hit, by the source's call; ? = inconclusive; · = not tested or not shown. Hits are enriched below; roughly 5.6% of the tested compounds scored in any of these assays.

SMILES	ALR inh	PfM18AAP inh	H9c2 protect	PHOSPHO1 inh	PfG6PD inh
Cc1cccc(N2CCN(c3ccc(NC(=O)/C=C(/C(=O)O)c4ccccc4)cc3)CC2)c1	96*	7	-1	27	2
CCOC(=O)CSc1nnc(NCC(=O)OC)c(=O)[nH]1	100*	-80	22	-1	13
COc1ccc(-c2nc(SCC(=O)NCc3ccco3)c(-c3ccccc3)[nH]2)cc1OC	?	10	0	63*	16
O=C1[C@@H]2Cc3c([nH]c4ccccc34)C(c3ccc(Cl)cc3)N2C(=O)CN1CCO (stereo not given in full)	99*	3	34	3	6
O=C(O)Cn1c(=O)c2c3c(sc2n(Cc2ccc(Cl)cc2Cl)c1=O)CCCC3	76*	2	-10	·	4
Cc1nc2cc(OCc3cc(C(=O)NC(C)c4cnn(C)c4)no3)ccc2s1 (stereo not given)	0	1	-3	58	-9
COc1ccc(-c2cc(C(F)(F)F)nc(S(=O)(=O)CCC(=O)N3CCOCC3)n2)cc1	90*	16	-22	9	-6
CCOC(=O)c1c(C)[nH]c(C)c1S(=O)(=O)NCc1ccccc1C	-1	-18	-4	38	-9
CCOc1ccc(CNC(=O)C(=O)c2cn(CC(=O)N3CCOCC3)c3ccccc23)cc1OC	-2	1	-8	43	0
CC(OC(=O)c1cccc(-n2cnnn2)c1)C(=O)Nc1ccc(N(C)C)cc1 (stereo not given)	-73	·	2	·	16
COc1ccc(C=Nc2ccc3[nH]ncc3c2)c(O)c1	90*	0	2	-3	22
CC[n+]1c(/C=C2/C=C(C)CC(C)(C)C2)sc2ccc(OC)cc21	?	-5	-31	56	45
CC(=O)N1c2ccccc2[C@@H](C)[C@@H]1C	-7	·	9	·	6
COC(=O)c1cc(CSC(=N)N)ccc1OCCC(C)C	99*	-1	-5	6	-6
Cc1cccc(C)c1OCC(=O)N(Cc1cccs1)C1CCS(=O)(=O)C1 (stereo not given)	-1	-1	-1	15	-13
Cc1ccc(NCc2ccccc2O)cc1	?	4	-8	-1	4
Cc1[nH]c2ccccc2c1/C=N/NC(=O)c1cccc(Br)c1	4	5	9	·	19
O=C(N/N=C/c1ccsc1)C1CC1	-15	5	-18	-13	6
c1coc(-c2nnc3sc(Cc4cccs4)nn23)c1	0	10	65*	-12	-1
COc1cc(/C=N/n2c(C3CCCCC3)n[nH]c2=S)ccc1O	98*	21	-4	18	22
Cc1cccc(C(=O)N(C(=O)c2cccc(C)c2)N(C)C)c1	·	·	-3	·	7
C=CCn1c(SCC(=O)Nc2ccc3c(c2)OCO3)nnc1-c1ccccc1OC	-4	6	-2	19	37
Cc1ccccc1NC(=O)Cc1nc(COC(=O)c2ncc(Cl)c(Cl)c2Cl)cs1	·	·	0	·	15
CC(=O)Nc1cc(-c2cccc(C(=O)NCCO)c2)cn2c(-c3cccc(C(F)(F)F)c3)cnc12	·	·	32	·	·
Cc1ccc(-c2nc(CS(=O)CC(=O)N3CCN(c4ccc(F)cc4)CC3)c(C)o2)cc1 (stereo not given)	99*	4	-2	37	-19
SMILES	ALR inh	PfM18AAP inh	H9c2 protect	PHOSPHO1 inh	PfG6PD inh
O=C(NCc1ccncc1)C1CCN(S(=O)(=O)c2ccc(Cl)c(C(F)(F)F)c2)CC1	·	·	-10	·	-1
Cn1ccnc1SCc1cccc([N+](=O)[O-])c1	98*	4	3	32	26
COc1ccc(Cl)cc1Cn1c(C)c(C(=O)NCc2cccc(Cl)c2)sc1=O	·	·	4	·	·
O=C(CCN1C(=O)/C(=C/c2ccc(F)cc2)SC1=S)NCCc1cnc[nH]1	98*	12	-8	2	12
CCC/C(C#CCCN1C(=O)c2ccccc2C1=O)=C1/c2ccccc2C(=O)N1c1ccccc1	-5	·	15	·	6
O=C(NCCN1CCCC1)c1ccc(Cn2c(=S)[nH]c3cc4c(cc3c2=O)OCO4)cc1	18	3	0	71*	32
COc1ccc(CCN2CC(C(=O)NCCCn3nc(C)cc3C)CCC2=O)cc1 (stereo not given)	-22	5	-1	1	-17
O=C1OC(/C(=C\Nc2ccc(F)cc2F)[N+](=O)[O-])c2ccccc21 (stereo not given)	97*	47*	5	41	-3
C=CC#CC[N+]1(CC#Cc2ccccc2)CCOCC1	·	4	-5	-5	72*
COc1cccc(N2CCN(CC(=O)NC(C)c3ccccc3)CC2)c1 (stereo not given)	81*	-5	-2	-1	-8
CCNc1ccc(C(=O)O)cc1N	98*	-11	3	3	15
Cc1c(C2Nc3ccccc3C(=O)N2O)cnn1C (stereo not given)	-11	7	52*	-7	-8
CCN(CCO)Cc1cc(=O)oc2cc3c(cc12)CCC3	87*	0	1	26	7
COc1ccc(-n2c(O)c(/C=N/NS(=O)(=O)c3ccc(C)c([N+](=O)[O-])c3)c3ccccc3c2=O)cc1OC	97*	11	4	-31	27
Cc1ccc(-n2ccnc(SCC(=O)NC3CCCC3)c2=O)cc1F	94*	·	8	·	8
COc1cc(Cl)ccc1OCc1cc(C(=O)N2C[C@]3(C)C[C@H]2CC(C)(C)C3)no1	-2	-6	-3	19	0
CCOC(=O)Cc1csc(N/N=C\c2ccc(N(C)C)cc2)n1	-4	38*	1	5	3
COc1ccc(C(=O)CSc2n[nH]c(C)n2)cc1[N+](=O)[O-]	82*	12	8	-79	20
CCOC(=O)Cc1csc(NC(=O)CSc2nccn2C)n1	99*	-14	12	48	-13
Cc1cnc(CNC(=O)c2ccc3nc([C@@H]4O[C@H](CO)[C@H](O)[C@H](O)[C@H]4O)[nH]c3c2)cn1	·	·	4	·	·
Cn1c(=O)n(CCc2ccccc2)c(=O)c2c1nc1n2CCCN1CCc1ccccc1	5	-3	106*	-2	7
CCc1cccc(NC(=O)COC(=O)C2COc3ccccc3O2)c1 (stereo not given)	·	·	6	·	-4
CCCn1cc(SCC(=O)Nc2ccc3c(c2)OCO3)c2ccccc21	49	7	-8	-30	6
Cc1ccc(NNC(=O)c2cc(C)on2)c(C)c1	?	16	0	46	-1
